Screening data as filed in PubChem.
Pf Dd2 inh = qHTS Primary assay for Inhibitors of Plasmodium falciparum Dd2 growth in vitro | P. falciparum Dd2 growth, SYBR Green, 72 h | AID 1347417, 2020 | hit rate 4.3% among 120,000 | Potency, µM (doses to about 28.9 µM), for inactives: at the top dose activity, negative = inhibition, most hits filed as inhibitors; active = well fitted inhibition curve with a large enough effect;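 note: plate controls were DMSO vehicle for no effect and reference drug for full effect; nearly all actives have a fitted effect of over 65% in size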
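Infected erythrocytes (Dd2, 0.3% parasitemia, 2.5% hematocrit final) are added to compound in RPMI-1640/Albumax II medium, grown 72 h at 37C in low oxygen, then lysed with saponin/Triton-X containing SYBR Green and read by fluorescence.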
Starred values were filed as active, the others as inactive; i = inactive; [ ] = another dose, or the depositor's remark. The sample as a whole holds a higher share of hits than the screen did. Potency is the fitted concentration of half-maximal effect.

SMILES	Pf Dd2 inh
COc1cc(F)ccc1CN1CCC2(Cc3ccccc3CNC2=O)C1 (configuration not stated)	-22%
COc1ccc2[nH]c3c(c2c1)CCN(C)C31CCN(C(=O)Cc2ccncc2)CC1	i
Cc1ccccc1CN1Cc2nc(-c3ccccc3)ccc2OCC1=O	-7%[44.1 µM]
CCOC(=O)c1c(C)oc2nc(C)nc(N3CCN(c4ccccc4F)CC3)c12	3.2µM*
CCOc1ccc(C(=O)Nc2ccc(-c3nnc4n3CCCCC4)cc2)cc1OCC	-18%
COc1ccc(CN2CCOc3ccc(C(=O)NCc4ccc(C)cc4)cc3C2)c(OC)c1	i
COc1ccc(-c2noc([C@@H]3CCCN3C3CCCCC3)n2)cn1	i
COc1ccc(CN(C(=O)c2ccco2)c2ccc(CC(=O)NCCc3ccccc3)cc2)cc1	4µM*
O=C(NCC(c1cccnc1)N1CCOCC1)C(=O)Nc1ccc(F)cc1 (configuration not stated)	9%
CN(C)c1nc2c(c(=O)[nH]1)CCN(Cc1ccc(F)cc1F)CC2	1%[5.79 µM]
CCN1CCN(c2ccc(-c3nc(CCCc4ccccc4)no3)cn2)CC1	10µM*
CCOc1ccccc1NC(=O)C1CN(S(=O)(=O)C2CC2)CC12CCCCC2 (configuration not stated)	i
Cc1c(F)cccc1NC(=O)Nc1cccc(-c2nnc3n2CCCC3)c1	i
O=C1NCCN2CC3(CCN(C(=O)C4(c5ccccc5)CC4)CC3)CC12 (configuration not stated)	1%
CC(=O)N1CC(CO)C2(CCN(Cc3c[nH]c4ccccc34)CC2)C1 (configuration not stated)	46%
CCCN1CCC2(CCN(C(=O)c3ccccc3)CC2)Oc2ccccc21	i
Cc1ccccc1Cn1c(=O)n(CC2CCC(C(=O)N3CCOCC3)CC2)c(=O)c2sccc21 (configuration not stated)	-19%
O=C(/C=C/c1ccccc1)N1CCN(Cc2cc(=O)n3nc(-c4ccccc4Cl)sc3n2)CC1	-30%
O=C(Cc1cccc(F)c1)NC1CCCN(c2cc(-c3ccc(F)cc3)[nH]n2)C1 (configuration not stated)	i
Cc1ccc(C(=O)c2oc3ccccc3c2NC(=O)c2cc(=O)c3ccccc3o2)cc1	5%
COc1ccc(CN2C(=O)CO[C@H](c3ccc(NC(=O)c4ccc(OC)cc4)cc3)[C@H]2CO)cc1	i
COc1ccc(CNC(=O)C(C(C)C)N2Cc3ccccc3C2=O)cc1 (configuration not stated)	44%
Cc1cc(=O)n(CC(=O)Nc2ccc3c(c2)OCCO3)c(-c2ccc(Cl)cc2)n1	i
Cc1ccc(NC(=O)C2CCC(CNS(=O)(=O)c3cccc4nsnc34)CC2)c(C)c1 (configuration not stated)	1%
CC(C)Cn1nc2n(c1=O)CCN(S(=O)(=O)Cc1ccccc1)CC2	3%
SMILES	Pf Dd2 inh
Cc1ccc(NC(=O)N2CCN(c3nnnn3-c3cccc(C(C)C)c3)CC2)cc1F	11µM*
O=C(COc1ccc(F)cc1)Nc1ccc2nc(SCC(=O)N3CCc4ccccc43)sc2c1	i
O=C(C1CCCN(c2cnn(Cc3ccccc3)c(=O)c2)C1)N1CCN(C2CCCCC2)CC1 (configuration not stated)	-10%
CC(C)c1noc(-c2cn(C3CCN(C(=O)CCc4ccccc4)C3)nn2)n1 (configuration not stated)	-7%
CC(=O)N1c2ccc(S(=O)(=O)NCC3CCC(C(=O)Nc4ccc(C)cc4)CC3)cc2CC1C (configuration not stated)	-25%
COc1ccc(C(=O)Nc2ccc(-c3noc([C@@H]4CCCN4Cc4ccc(Cl)cc4)n3)cn2)cc1	11µM*
Cc1cc(C(=O)N2CCCC(c3nnnn3C)C2)nn1C (configuration not stated)	16%
COc1ccc(N2CCN(C(=O)CSc3n[nH]c(-c4ccccc4)n3)CC2)cc1	6%
Cc1ccc2c(n1)N(C)[C@H](CO)CCN(Cc1cn(C)c3ccccc13)C2	11µM*
COc1ccc(CN2C(=O)[C@@H]3C[C@@H](O)CN3C3(CN(Cc4cnc5ccccc5c4)C3)C2=O)cc1	7.1µM*
Cc1c(C(=O)OC2CCCCCC2)[nH]c2c1C(=O)CC(c1ccc(Cl)cc1)C2 (configuration not stated)	-9%
COc1cccc(N2C(=O)NC(=NC3CCCCC3)C23CCCN(Cc2ccc(F)cc2)C3)c1 (configuration not stated)	13µM*
Cc1cc(F)cc(CN2CCOc3cc([S+](N)(=O)[O-])ccc3C2)c1	-21%[44.1 µM]
Cc1ccc(-c2cc(C(=O)N3CCC(Cc4nncn4CC4CC4)CC3)c3ccccc3n2)cc1C	2.8µM*
O=C(Cn1cccc1-c1nc(-c2ccccc2)no1)NCc1ccc(F)cc1	i
COCC1CN(C)CC12CCN(Cc1ccncc1F)CC2 (configuration not stated)	19%
